Compound activity as filed in PubChem BioAssay.
USP2a inh: blocks human ubiquitin-specific protease USP2a | 330,000 tested, 0.01% active | USP2 core, Ub-CHOP2 coupled fluorogenic reporter, 485/531 | Potency, µM (highest dose often 38.3 µM), hits mostly inhibitors | O75604
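Cell-free coupled assay: 10nM USP2 core preincubated 30min RT with compound in Tris-HCl pH 8.0/CaCl2/CHAPS buffer, then 25nM Ub-CHOP2 and 25nM reporter substrate; fluorescence (Ex 485/Em 531) read after 60min RT, normalized to NEM inhibition, concentration-response curves fitted.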
D1 agonist: activates the human D1 dopamine receptor | P21728 | HEK293 T-REx D1 cells, calcium flux, agonist mode | activation, % at 2 µM | 360,000 tested, 1% active | AID 504660; in the data active = activation above about 30%
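Inducible HEK293 T-REx D1 cells, force-coupled to calcium signalling, were plated at 4000 cells/well with tetracycline and held overnight at 30 C. After no-wash calcium dye loading, compound-evoked calcium rise over 180 s flagged agonists.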
D1 antagonist: blocks dopamine activation of the human D1 receptor; AID 504652; P21728; activity change, negative = inhibition, % at 10 µM; HEK293 TREx D1 cells, calcium flux, dopamine EC80; stronger effect = lower value; 360,000 tested, 3.2% active; in the data active = activity change below about -30%
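HEK293 T-REx cells expressing inducible, force-coupled D1 receptor; no-wash Ca dye, 30–90 min RT. Cmpd → 180 s read at 1 Hz → EC80 DA → 180 s read.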
Eya2 inh: inhibitors of human Eya2 phosphatase activity; recombinant Eya2, OMFP fluorescence dephosphorylation (OMFP is methylfluorescein phosphate); 330,000 tested, 0.006% active; AID 488837; O00167; Potency, µM (titrated, usually from 76.9 µM), usual class: inhibitors
Target sequence (O00167 whole entry, looked up): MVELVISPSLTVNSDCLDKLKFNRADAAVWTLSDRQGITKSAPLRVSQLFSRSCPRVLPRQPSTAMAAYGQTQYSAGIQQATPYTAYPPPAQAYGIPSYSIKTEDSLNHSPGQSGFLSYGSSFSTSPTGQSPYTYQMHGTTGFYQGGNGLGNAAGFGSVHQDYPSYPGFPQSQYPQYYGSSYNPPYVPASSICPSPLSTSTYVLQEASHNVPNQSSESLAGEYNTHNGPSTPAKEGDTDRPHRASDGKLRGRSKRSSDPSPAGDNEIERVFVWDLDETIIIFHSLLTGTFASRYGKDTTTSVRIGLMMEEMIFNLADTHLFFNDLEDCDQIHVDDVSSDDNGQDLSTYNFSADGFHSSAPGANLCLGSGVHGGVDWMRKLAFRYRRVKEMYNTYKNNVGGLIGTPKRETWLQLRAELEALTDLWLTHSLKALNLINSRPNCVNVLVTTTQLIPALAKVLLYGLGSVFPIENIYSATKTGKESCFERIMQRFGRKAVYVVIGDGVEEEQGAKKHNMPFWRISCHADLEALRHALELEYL
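Eya2 protein (added as 0.2 uM solution) was preincubated with compound for 10 min at ambient temperature in 50 mM HEPES pH 7.5, 50 mM NaCl, 5 uM MgCl2, 0.05% BSA, 1 mM DTT. OMFP (added at 50 uM) then reacted 10 min; fluorescence read at 485/525 nm.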
D1 PAM: human D1 dopamine receptor positive modulation; P21728; HEK293 TREx D1 cells, calcium flux, dopamine EC20 potentiation; potentiation, % at 10 µM; 360,000 tested, 0.036% active; AID 504651; in the data active = potentiation above about 30%
GALK inhibitor: galactokinase (human) inhibition; Purified GALK, Kinase-Glo residual ATP luminescence; 270,000 tested, 0.007% active; Potency, µM (series often up to 57.5 µM), hits mostly inhibitors; AID 1868; P51570
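GALK at 5 nM final was combined with compound, 35 uM ATP and 100 uM galactose in HEPES pH8.0 with MgCl2 and DTT. The reaction ran one hour at room temperature before luminescent ATP detection.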
Large screens that a line does not name were inactive; ! = not confirmed by another sample. Only some compounds are listed: those with a hit (about 3.9% of all), similar ones and a draw of the others. Unless noted, calls come from the whole dose curve; as a rule, active = well fitted inhibition curve with a large enough effect; inconclusive = small, poorly fitted or top-dose-only effect, or effect the other way; inactive = flat fitted curve, though single readings scatter.

CCOc1ccc(CNCCc2ccc3c(c2)OCO3)cc1	D1 agonist 30
COc1ccc(/C=C2\Oc3cc(OC(=O)N4CCOCC4)ccc3C2=O)c(OC)c1	USP2a inh inconclusive, D1 agonist 37
Cc1cc(OCc2ccc([N+](=O)[O-])cc2)c2c3c(c(=O)oc2c1)CCCC3	D1 antagonist -30
O=c1c2ccccc2nc(/C=C\c2cccc(Br)c2)n1-c1ccc(O)cc1	none (no result: USP2a inh, Eya2 inh, GALK inhibitor)
CCn1c(O)c(/C=N/NC(=O)c2ccncc2)c(=O)[nH]c1=S	D1 antagonist -31
O=C(COc1ccc(Br)cc1)N1CCN(Cc2ccc3c(c2)OCO3)CC1	D1 antagonist -34
COc1ccc2c(c1)/C(=C/c1cnc[nH]1)C(=O)N2	D1 antagonist -34 (no result: GALK inhibitor)
CCC12CN3CC(CC)(CN(C1)C3c1c(C)[nH]c(=O)[nH]c1=O)C2=O (configuration not stated)	none (no result: USP2a inh, Eya2 inh, GALK inhibitor)
Oc1ccc2c3c1O[C@H]1c4oc5ccccc5c4C[C@@]4(O)C(C2)N(CC2CC2)CCC314 (some centres not stated)	none (no result: USP2a inh, D1 agonist, D1 antagonist, D1 PAM, GALK inhibitor)
Fc1ccccc1CNC1CN2CCC1CC2 (configuration not stated)	none
CN1C(=O)C(=Cc2sc(=O)n(-c3ccccc3)c2N2CCCCC2)C(=O)N(C)C1=O	D1 agonist 67
COc1ccc(/C=C/c2nc3ccccc3c(=O)n2-c2ccc(C)cc2)cc1O	none (no result: USP2a inh, Eya2 inh, GALK inhibitor)
C/C=C(\C)C(=O)OC1C(C)=C2C(C1OC(=O)CCCCC)C(C)(OC(C)=O)CC(OC(=O)CCC)C1(O)C2OC(=O)C1(C)O (configuration not stated)	D1 agonist 109, D1 antagonist -31
Cc1cc(OCc2nn[nH]n2)c2c3c(c(=O)oc2c1)CCCC3	none
COc1cccc(-n2c(/C=C/c3cccc(C)c3)nc3ccccc3c2=O)c1	none (no result: USP2a inh, Eya2 inh, GALK inhibitor)
CCCn1c(C)c(C(=O)c2ccc3ccccc3c2)c2ccccc21	none (no result: USP2a inh, D1 agonist, D1 antagonist, D1 PAM, GALK inhibitor)
O=C(N=Nc1c(O)[nH]c(=O)[nH]c1=O)C1COc2ccccc2O1 (configuration not stated)	D1 antagonist -37
O=C(c1ccc2c(c1)OCO2)C1CCCN(Cc2ccc(F)c(F)c2)C1 (configuration not stated)	D1 antagonist -34
COc1ccc(OC)c(CCNCc2c(C(=O)O)c(C)n(Cc3ccc(F)cc3Cl)c2C)c1	none (no result: USP2a inh, Eya2 inh, GALK inhibitor)
c1ccc2c(CCNCc3ccc4c(c3)OCO4)c[nH]c2c1	D1 agonist 99, D1 antagonist -43
CC(C)N1CC=C(c2c[nH]c3ccccc23)CC1	none
CN(C)C(=O)Oc1ccc2c(c1)O/C(=C\c1ccc(Cl)cc1)C2=O	none (no result: GALK inhibitor)
O=C(CCc1nc(C2=CCN(Cc3cccc(Cl)c3)CC2)no1)Nc1ccccc1F	none (no result: USP2a inh, Eya2 inh, GALK inhibitor)
CCC(=O)c1cn(Cc2ccccc2)c2ccccc12	none
O=C1NC(=O)N(Cc2ccccc2)C(=O)/C1=C\c1ccco1	D1 antagonist -32
O=c1[nH]c(=S)n(-c2ccccc2)c(O)c1C=NCc1ccccn1	D1 antagonist -44
c1ccc2sc(C3(N4CCCCC4)CCCCC3)cc2c1	none (no result: USP2a inh, D1 agonist, D1 antagonist, D1 PAM, GALK inhibitor)
N#CCN1CCN(c2ccc(C(F)(F)F)cc2)CC1	D1 antagonist -50
Cc1ccc(-n2c(/C=C\c3ccc(F)c(F)c3)nc3ccccc3c2=O)c(C)c1	none (no result: USP2a inh, Eya2 inh, GALK inhibitor)
O=C1NC(=O)N(Cc2ccc(F)cc2)C(=O)/C1=C\C=C\c1ccco1	none
CN1C(=O)C(=Cc2cc([N+](=O)[O-])ccc2N2CCCCC2)C(=O)N(C)C1=O	none
CCN(CC)c1ccc(/C=C2\C(=O)NC(=O)N(Cc3ccco3)C2=O)cc1	D1 antagonist -46
O=[N+]([O-])c1ccc(N2CCCCC2)c2ncccc12	none
CCc1ccc(OCC(=O)N2CCN(CCc3ccccn3)CC2)cc1	none (no result: USP2a inh, Eya2 inh, GALK inhibitor)
CN1C(=O)C(=Cc2ccc(N3CCOCC3)o2)C(=O)N(C)C1=O	D1 agonist 45
CCOc1ccc(CN(CCc2ccc3c(c2)OCO3)Cc2ccc(OC)c(Br)c2)cc1	none (no result: USP2a inh, Eya2 inh, GALK inhibitor)
